Test results: PubChem BioAssay (Tox21)
Values joined by “and” are separate entries in the source; they are usually repeats but may differ in a detail not shown here. Equal entries are not always repeated. Inconclusive results are not listed. Active and inactive are the calls of the source. Unless noted, calls come from the whole dose curve; as a rule, active = well fitted curve in the direction sought with a large enough effect in the repeat runs; inconclusive = weak or mixed curves; inactive = no such curve, though single readings can be large; an effect the other way counts as inactive or inconclusive.

Legend:
[1] = qHTS assay for small molecules that induce genotoxicity in human embryonic kidney cells expressing luciferase-tagged ATAD5 (AID 651632); note: nearly all actives have a fitted effect of over 15% in size; note: potency is the fitted concentration of half-maximal effect
Summary of the method: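 Luminescence read-out: after 16 hr compound exposure at 37C, ATAD5-luciferase HEK293T cells received Amplite, 30 min RT, then CCD imaging. A rise in signal marks genotoxic stress.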

[2] = qHTS assay for small molecule agonists of the p53 signaling pathway - cell viability (AID 651633; calls by dose curve; note: nearly all actives have a fitted effect of over 30% in size; note: potency is the fitted concentration of half-maximal effect)
Summary of the method: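 Viability counter-read: CellTiter-Glo luminescence (30 min, room temperature) in the same p53RE-bla plates. These plates had been exposed to compounds for 16 h at 37 C.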

[3] = qHTS assay for small molecules that induce genotoxicity in human embryonic kidney cells expressing luciferase-tagged ATAD5 - cell viability (AID 651634; calls by dose curve; note: nearly all actives have a fitted effect of over 25% in size; note: potency is the fitted concentration of half-maximal effect)
Summary of the method: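 HEK293T ATAD5-luc cells, 2,000/well; compound 15.5 hr, 37C/5% CO2; CellTiter-Fluor 30 min, 37C; fluorescence read.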

[4] = qHTS assay for small molecule disruptors of the mitochondrial membrane potential - cell viability (AID 720634; calls by dose curve;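 note: human HepG2 liver cancer cells; series mostly up to about 83 µM; nearly all actives have a fitted effect of over 20% in size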)
Summary of the method: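 Luminescence from CellTiter-Glo (ATP content) gave viability in HepG2 cells, read in the same wells as the MMP dye assay after 1 hr compound exposure at 37 C.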

[5] = qHTS assay to test for compound auto fluorescence at 590 nm (red) in HepG2 cells (AID 720674)
Summary of the method: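 We screened compounds on adherent HepG2 cells, incubating them for an hour at 37 C in 5% CO2 before reading emission at 590 nm under 540 nm excitation; values reflect equivalence to Rose Bengal sodium fluorescence.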

[6] = qHTS assay to test for compound auto fluorescence at 460 nm (blue) in HEK293 cells (AID 720678)
Summary of the method: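 Intrinsic compound fluorescence is recorded in live HEK293 cultures after overnight incubation at 37C, 5% CO2, using excitation 405 nm and emission 460 nm. Values are referenced to triamterene.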

[7] = qHTS assay to test for compound auto fluorescence at 590 nm (red) in HEK293 cells (AID 720679)
Summary of the method: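 Red autofluorescence, HEK293 cells: 2,000 cells/well; attach 4-5 hr 37C; add 23 nL cpd or DMSO; incubate o/n 37C 5% CO2; read Ex540/Em590; Rose Bengal sodium reference.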

[8] = qHTS assay to test for compound auto fluorescence at 535 nm (green) in HEK293 cells (AID 720680)
[9] = qHTS assay to test for compound auto fluorescence at 460 nm (blue) in HEK293 cell free culture (AID 720681)
Summary of the method: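 Blue fluorescence (Ex 405/Em 460 nm, triamterene-equivalent) was read immediately after pin transfer of compound or DMSO into medium (DMEM, 10% FBS) without cells.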

[10] = qHTS assay to test for compound auto fluorescence at 535 nm (green) in HEK293 cell free culture (AID 720682)
Summary of the method: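 DMEM + 10% FBS, cell-free; cpd or DMSO pinned in; Ex485/Em535 read; output as fluorescein-equivalent signal.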

[11] = qHTS assay to test for compound auto fluorescence at 590 nm (red) in HEK293 cell free culture (AID 720683)
Summary of the method: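 Red-channel autofluorescence of compounds in culture medium (DMEM, 10% FBS), no cells, measured at 540/590 nm. Rose Bengal sodium is the reference fluorophore for equivalence.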

[12] = qHTS assay to identify small molecule antagonists of the glucocorticoid receptor (GR) signaling pathway - cell viability counter screen (AID 720693); note: nearly all actives have a fitted effect of over 55% in size; note: potency is the fitted concentration of half-maximal effect
[13] = qHTS assay for identifying genotoxic compounds that show differential cytotoxicity against isogenic chicken DT40 cell lines with known DNA damage response pathways - Rad54/Ku70 mutant cell line (AID 743015); note: nearly all actives have a fitted effect of over 60% in size; note: potency is the fitted concentration of half-maximal effect
[14] = qHTS assay to identify small molecule antagonists of the estrogen receptor alpha (ER-alpha) signaling pathway - cell viability counter screen (AID 743074; calls by dose curve;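 note: HEK293 cells carrying ER-alpha-UAS-bla reporter stimulated with 17beta-estradiol; nearly all actives have a fitted effect of over 45% in size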; note: potency is the fitted concentration of half-maximal effect)
Aromatase (Homo sapiens) = Aromatase (Homo sapiens) (UniProt P11511); experiment: qHTS assay to identify aromatase inhibitors (AID 743083); note: nearly all actives have a fitted effect of over 55% in size; note: potency is the fitted concentration of half-maximal effect
[15] = qHTS assay to identify aromatase inhibitors - cell viability counter screen (AID 743084);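 note: cells stimulated with testosterone during compound exposure; nearly all actives have a fitted effect of over 55% in size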
[16] = target: Aryl hydrocarbon receptor (Homo sapiens) (UniProt P35869); experiment: qHTS assay to identify small molecule that activate the aryl hydrocarbon receptor (AhR) signaling pathway (AID 743085); note: nearly all actives have a fitted effect of over 15% in size; note: potency is the fitted concentration of half-maximal effect
Summary of the method: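 A multiplexed format paired cell viability (CellTiter-Fluor fluorescence) with AhR-dependent luciferase output (ONE-Glo luminescence) in the same wells of HepG2 DRE-luc cells after 24 h compound exposure at 37C.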

[17] = qHTS assay to identify small molecule that activate the aryl hydrocarbon receptor (AhR) signaling pathway - cell viability counter screen (AID 743086);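 note: HepG2 liver cells carrying the AhR DRE luciferase reporter; series mostly up to about 70 µM; nearly all actives have a fitted effect of over 45% in size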
Summary of the method: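 Cytotoxicity counter screen: CellTiter-Fluor signal (30 min, 37 C) in 4000 HepG2 cells/well carrying the DRE-luciferase reporter, following 24 h compound exposure at 37 C.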

[18] = qHTS assay to identify small molecule phospholipidosis (PLD) inducers (AID 1259344; active = well fitted curve in the direction sought with a large enough effect; an effect the other way counts as inactive or inconclusive)
Summary of the method: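 Phospholipid accumulation was scored by imaging: fixed, Hoechst-counterstained HepG2 cells stained with LipidTOX Red after 24 h compound exposure at 37 C. Read-outs were pit count and pit intensity per well or per cell, with amiodarone and DMSO controls.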

[19] = target: Acetylcholinesterase (Homo sapiens) (UniProt P22303); experiment: Acetylcholinesterase (AChE) small molecule antagonists: colormetric cell-based qHTS assay (AID 1347395; calls by dose curve; note: nearly all actives have a fitted effect of over 30% in size; note: potency is the fitted concentration of half-maximal effect)
Summary of the method: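 Homogeneous whole-cell format. SH-SY5Y cells seeded overnight, dosed with compound (30 min, 37 C, 5% CO2), then given DTNB/acetylthiocholine cocktail for 90 min at 37 C; colorimetric signal.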
% is set by controls: 0 for no effect and ±100 for the full control effect.

Chain of Acetylcholinesterase (Homo sapiens) (P22303 whole entry, looked up): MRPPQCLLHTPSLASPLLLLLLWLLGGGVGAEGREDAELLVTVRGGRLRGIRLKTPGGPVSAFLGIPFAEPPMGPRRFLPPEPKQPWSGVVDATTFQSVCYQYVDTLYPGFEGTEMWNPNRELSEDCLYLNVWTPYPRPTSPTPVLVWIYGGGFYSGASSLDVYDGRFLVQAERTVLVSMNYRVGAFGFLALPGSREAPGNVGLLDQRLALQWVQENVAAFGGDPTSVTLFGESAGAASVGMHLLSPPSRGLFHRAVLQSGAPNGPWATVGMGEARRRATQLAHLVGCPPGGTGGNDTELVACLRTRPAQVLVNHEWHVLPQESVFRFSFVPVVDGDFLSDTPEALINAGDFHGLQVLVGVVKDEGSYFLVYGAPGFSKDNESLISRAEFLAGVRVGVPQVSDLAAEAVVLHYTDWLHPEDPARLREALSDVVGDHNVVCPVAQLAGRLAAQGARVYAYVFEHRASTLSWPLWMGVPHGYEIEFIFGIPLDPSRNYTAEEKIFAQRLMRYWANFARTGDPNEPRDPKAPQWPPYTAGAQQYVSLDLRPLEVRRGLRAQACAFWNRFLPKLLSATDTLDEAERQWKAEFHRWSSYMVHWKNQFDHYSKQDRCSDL
Chain of Aromatase (Homo sapiens) (P11511 whole entry, looked up): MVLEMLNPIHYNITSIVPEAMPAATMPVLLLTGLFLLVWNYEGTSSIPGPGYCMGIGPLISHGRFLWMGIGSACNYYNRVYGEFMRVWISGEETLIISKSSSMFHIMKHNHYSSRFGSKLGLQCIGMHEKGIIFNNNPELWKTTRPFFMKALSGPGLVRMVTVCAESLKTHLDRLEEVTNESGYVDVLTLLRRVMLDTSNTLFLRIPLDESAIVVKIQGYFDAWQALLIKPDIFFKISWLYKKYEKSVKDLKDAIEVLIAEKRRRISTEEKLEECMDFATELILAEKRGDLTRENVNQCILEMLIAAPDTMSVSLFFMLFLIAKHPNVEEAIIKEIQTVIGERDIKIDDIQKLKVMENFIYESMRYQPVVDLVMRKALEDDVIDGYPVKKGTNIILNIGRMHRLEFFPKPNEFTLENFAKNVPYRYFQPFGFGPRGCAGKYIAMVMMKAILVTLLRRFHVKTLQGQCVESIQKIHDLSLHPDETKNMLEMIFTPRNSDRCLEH
Chain of Aryl hydrocarbon receptor (Homo sapiens) (P35869 whole entry, looked up): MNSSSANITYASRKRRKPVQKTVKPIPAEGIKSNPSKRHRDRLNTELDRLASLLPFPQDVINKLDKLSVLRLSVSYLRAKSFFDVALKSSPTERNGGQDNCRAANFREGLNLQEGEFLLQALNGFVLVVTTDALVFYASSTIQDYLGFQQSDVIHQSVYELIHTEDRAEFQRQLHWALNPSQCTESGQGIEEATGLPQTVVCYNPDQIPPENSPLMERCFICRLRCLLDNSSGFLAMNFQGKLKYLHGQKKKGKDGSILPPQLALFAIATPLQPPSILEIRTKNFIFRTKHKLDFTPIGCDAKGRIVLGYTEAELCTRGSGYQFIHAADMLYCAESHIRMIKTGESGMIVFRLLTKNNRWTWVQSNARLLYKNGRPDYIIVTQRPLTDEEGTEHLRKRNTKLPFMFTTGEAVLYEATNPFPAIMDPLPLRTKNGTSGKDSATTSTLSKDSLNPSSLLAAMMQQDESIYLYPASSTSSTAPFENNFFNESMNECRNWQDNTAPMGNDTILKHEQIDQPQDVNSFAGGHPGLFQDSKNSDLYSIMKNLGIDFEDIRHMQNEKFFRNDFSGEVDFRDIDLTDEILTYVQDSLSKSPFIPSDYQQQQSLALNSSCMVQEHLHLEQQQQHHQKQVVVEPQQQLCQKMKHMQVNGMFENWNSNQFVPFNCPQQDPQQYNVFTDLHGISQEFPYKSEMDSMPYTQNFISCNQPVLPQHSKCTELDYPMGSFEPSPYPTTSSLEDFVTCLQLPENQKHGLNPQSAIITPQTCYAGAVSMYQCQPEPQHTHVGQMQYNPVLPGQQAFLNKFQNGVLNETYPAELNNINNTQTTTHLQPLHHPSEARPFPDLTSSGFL

CC(C)=CCN1CC[C@]2(C)c3cc(O)ccc3C[C@H]1[C@H]2C
inactive: Potency [1] | Potency [2] | Potency [3] | Potency [4] | outcome [5] | Potency [6] | outcome [7] | Potency [8] | Potency [9] | Potency [10] | outcome [11] | Potency [12] | Potency [14] | Potency (Aromatase (Homo sapiens)) | Potency [15] | Potency [16] | Potency [17] | PLD induction [18] -0.374% [at 3.15 µM]
active: Potency [13] 27.3 µM

CC(C)[C@@]1(NC(=O)[C@@H]2C[C@@H]3c4cccc5[nH]cc(c45)C[C@H]3N(C)C2)O[C@@]2(O)[C@@H]3CCCN3C(=O)[C@H](Cc3ccccc3)N2C1=O
inactive: Potency [1] | Potency [2] | Potency [4] | outcome [5] | Potency [6] | outcome [7] | Potency [8] | Potency [9] | Potency [10] | outcome [11] | Potency [12] | Potency [14] | Potency (Aromatase (Homo sapiens)) | Potency [15]
active: Potency [13] 23.7 µM and 26.6 µM

CNC(=O)Oc1ccc2c(c1)[C@]1(C)CCN(C)[C@@H]1N2C
inactive: Potency (Aromatase (Homo sapiens))

Cc1c(N)cccc1N
active: Potency [16] 27.9 µM
inactive: Potency (Aromatase (Homo sapiens)) | Potency [19]

COc1ccc(C)cc1N
inactive: Potency (Aromatase (Homo sapiens)) | Potency [16] | Potency [19]

CN1[C@@H]2CC[C@H]1CC(OC1c3ccccc3CCc3ccccc31)C2 (stereo not given in full)
active: Potency [13] 11.4 µM
inactive: Potency [1] | Potency [2] | Potency [3] | Potency [4] | outcome [5] | Potency [6] | outcome [7] | Potency [8] | Potency [9] | Potency [10] | outcome [11] | Potency [12] | Potency [14] | Potency (Aromatase (Homo sapiens)) | Potency [15] | Potency [16] | Potency [17]

Brc1ccc(Oc2ccc(Br)cc2)cc1
inactive: Potency [19]

Cc1ccc(C)cc1
inactive: Potency (Aromatase (Homo sapiens)) | Potency [19]

COc1cc([C@@H]2c3cc4c(cc3[C@H](O)[C@H]3COC(=O)[C@H]23)OCO4)cc(OC)c1OC
inactive: Potency (Aromatase (Homo sapiens)) | Potency [19]

CCOC(=O)C1(c2ccccc2)CCCN(C)CC1 (stereo not given)
inactive: Potency [1] | Potency [2] | Potency [3] | Potency [4] | outcome [5] | Potency [6] | outcome [7] | Potency [9] | Potency [10] | Potency [12] | Potency [13] | Potency [14] | Potency (Aromatase (Homo sapiens)) | Potency [15] | Potency [16] | Potency [17] | Potency [18]

C=CCOc1c(Br)cc(C(C)(C)c2cc(Br)c(OCC=C)c(Br)c2)cc1Br
inactive: Potency [19]

O=C(Cl)c1cccc(C(=O)Cl)c1
inactive: Potency (Aromatase (Homo sapiens)) | Potency [16] | Potency [19]

CCN(CC)/[N+]([O-])=N/O
inactive: Potency [2] | Potency [4] | outcome [5] | Potency [6] | outcome [7] | Potency [8] | Potency [9] | Potency [10] | outcome [11] | Potency [12] | Potency [14] | Potency (Aromatase (Homo sapiens)) | Potency [15] | Potency [16] | Potency [17] | Potency [18]

CCCCCc1cc(O)c2c(c1)OC(C)(C)c1ccc(C)cc1-2
inactive: Potency [1] | outcome [5] | Potency [6] | outcome [7] | Potency [8] | Potency [9] | Potency [10] | outcome [11] | Potency [18]
active: Potency [2] 11.9 µM | Potency [3] 23.7 µM | Potency [12] 13.4 µM | Potency [13] 11.9 µM | Potency [14] 23.9 µM | Potency (Aromatase (Homo sapiens)) 13.3 µM

COc1ccc(OC)c(C[C@H](C)N)c1
inactive: Potency [1] | Potency [3] | Potency [4] | outcome [5] | Potency [6] | outcome [7] | Potency [8] | Potency [9] | Potency [10] | outcome [11] | Potency [12] | Potency [13] | Potency (Aromatase (Homo sapiens)) | Potency [15] | Potency [16] | Potency [17] | Potency [18]

Clc1ccc(Cl)c(Cl)c1Cl
inactive: Potency (Aromatase (Homo sapiens)) | Potency [16] | Potency [19]

CO[C@H]1[C@@H](O)C[C@H](O[C@H]2[C@@H](O)C[C@H](O[C@H]3[C@@H](O)C[C@H](O[C@H]4CC[C@@]5(C)[C@H](CC[C@@H]6[C@@H]5C[C@@H](O)[C@]5(C)[C@@H](C7=CC(=O)OC7)CC[C@]65O)C4)O[C@@H]3C)O[C@@H]2C)O[C@@H]1C
inactive: Potency [1] | Potency [4] | outcome [5] | Potency [6] | outcome [7] | Potency [9] | Potency [10] | outcome [11] | Potency (Aromatase (Homo sapiens)) | Potency [15] | Potency [16]
active: Potency [2] 0.0841 µM | Potency [3] 0.0944 µM | Potency [12] 0.756 µM | Potency [13] 0.668 µM

COc1cc(C[C@H](C)N)c(OC)cc1C
inactive: Potency [1] | Potency [2] | Potency [3] | Potency [4] | outcome [5] | Potency [6] | outcome [7] | Potency [8] | Potency [9] | Potency [10] | Potency [12] | Potency [13] | Potency [14] | Potency (Aromatase (Homo sapiens)) | Potency [15] | Potency [17] | Potency [18]

Cc1nnc2n1-c1sc(Br)cc1C(c1ccccc1Cl)=NC2
inactive: Potency [2] | Potency [3] | Potency [4] | outcome [5] | Potency [6] | outcome [7] | Potency [8] | Potency [9] | Potency [10] | outcome [11] | Potency [12] | Potency [14] | Potency (Aromatase (Homo sapiens)) | Potency [15] | Potency [16] | Potency [17] | Potency [18]
active: Potency [1] 23.7 µM | Potency [13] 26.6 µM

Clc1cc(Cl)c(-c2c(Cl)c(Cl)cc(Cl)c2Cl)cc1Cl
inactive: Potency [19]

Clc1cc(Cl)c(Cl)cc1Cl
inactive: Potency (Aromatase (Homo sapiens)) | Potency [16] | Potency [19]

C[C@@H]1[C@@H]2Cc3ccc(O)cc3[C@@]1(C)CCN2CCc1ccccc1
inactive: Potency [1] | Potency [2] | Potency [3] | Potency [4] | outcome [5] | Potency [6] | outcome [7] | Potency [8] | Potency [9] | Potency [10] | outcome [11] | Potency [12] | Potency [14] | Potency (Aromatase (Homo sapiens)) | Potency [15] | Potency [18]
active: Potency [13] 7.6 µM | Potency [16] 8.53 µM

CCCCNC(C)(C)[P+](=O)O
inactive: Potency [1] | Potency [2] | Potency [3] | Potency [4] | outcome [5] | Potency [6] | outcome [7] | Potency [8] | Potency [9] | Potency [10] | outcome [11] | Potency [12] | Potency [13] | Potency (Aromatase (Homo sapiens)) | Potency [15] | Potency [16] | Potency [17] | Potency [18]

C[N+](C)(C)CCCCCCCCCC[N+](C)(C)C
inactive: Potency (Aromatase (Homo sapiens)) | Potency [16]
active: Potency [19] 15.5 µM

C[C@H]1CC[C@]2(NC1)O[C@H]1C[C@H]3[C@@H]4CC[C@H]5C[C@@H](O)CC[C@]5(C)[C@H]4CC[C@]3(C)[C@H]1[C@@H]2C
inactive: Potency [1] | Potency [2] | Potency [3] | outcome [5] | Potency [6] | outcome [7] | Potency [8] | Potency [9] | Potency [10] | Potency [12] | Potency [13] | Potency [14] | Potency (Aromatase (Homo sapiens)) | Potency [15] | Potency [17]
